Assay results: PubChem BioAssay (EPA / NIEHS)
“And” between values parts separate entries of the source, which are not always exact repeats. Identical values can stand only once. The source holds several records for some structures; these can differ, active in one and inactive in another. The source made the active and inactive calls. The calls were made as follows: active = hit-call score of the fitted dose curve at least 0.9, where 1 is the maximum; inactive = score below 0.9.

What follows are compounds tested against Hypoxia-inducible factor 1-alpha (Homo sapiens) (UniProt Q16665) (assay: ATG_HIF1a_CIS: Attagene CIS-FACTORIAL HepG2 Assay for human Hypoxia Inducible Factor 1 (HIF1A) (AID 2282951)). Details: HepG2 Attagene cis-factorial HIF1a reporter transcription; actives raise or lower the signal.
Experimental: ATG_CIS is a cell-based, multiplexed-readout assay that uses HepG2, a human liver cell line, with measurements taken at 24 hours after chemical dosing in a 24-well plate.ATG_HIF1a_CIS is one of 52 assay component(s) measured or calculated from the ATG_CIS assay. It is designed to make measurements of mRNA induction, a form of inducible reporter, as detected with fluorescence intensity signals by Reverse transcription polymerase chain reaction (RT-PCR) and Capillary electrophoresis technology.Data from the assay component ATG_HIF1a_CIS was analyzed into 1 assay endpoint. This assay endpoint, ATG_HIF1a_CIS, was analyzed with bidirectional fitting relative to DMSO as the negative control and baseline of activity. Using a type of inducible reporter, measures of mRNA for gain or loss-of-signal activity can be used to understand the reporter gene at the transcription factor-level as they relate to the gene HIF1A. Furthermore, this assay endpoint can be referred to as a primary readout, because this assay has produced multiple assay endpoints where this one serves a reporter gene function. To generalize the intended target to other relatable targets, this assay endpoint is annotated to the dna binding intended target family, where the subfamily is basic helix-loop-helix protein.
Human liver HepG2 cells are transiently transfected with multiple reporter transcription units (MRTUs) in 6-well plates using FuGene 6 reagent (Roche; 3 ml FuGene/1 mg DNA). The MRTU constructs are regulated by a cis-regulating element (promoter). […] A major difference between the CIS and TRANS system is that in CIS activities of endogenous TFs are measured, whereas the TRANS assay evaluates changes in activities of exogenous, chimeric NR-Gal4 proteins. […] At the end of 24 hour incubation, total RNA was isolated using TriZol reagent (Invitrogen). The isolated RNA is then reverse-transcribed using oligo(dT) primer and Mo-MLV reverse transcriptase (Invitrogen) with DNAse I (Ambion) treatment for 30 min. The one-tenth of the produced cDNA was amplified by PCR using Taq DNA polymerase (Invitrogen) and two reporter sequence-specific primers. The PCR products were fluorescently labeled by primer extension with 6-arboxyfluorescein (6-FAM) 5'-labeled reporter sequence-specific primer (2 min at 95 C, 20 s at 68 C and 10 min at 72 C) and these products were digested with 5U of HpaI (New England Biolabs) for 2h at 37 C. The fragments were purified using Qiaquick PCR columns (Qiagen), analyzed on an ABI 3130xL genetic analyzer (Applied Biosystems) with peak positions identified by using a set of X-rhodamine (ROX)-labeled MapMarker1000 molecular weight standards (BioVentures). The raw capillary electrophoresis data was processed using Attagraph software (Attagene).

Chain of Hypoxia-inducible factor 1-alpha (Homo sapiens) (Q16665 whole entry, looked up): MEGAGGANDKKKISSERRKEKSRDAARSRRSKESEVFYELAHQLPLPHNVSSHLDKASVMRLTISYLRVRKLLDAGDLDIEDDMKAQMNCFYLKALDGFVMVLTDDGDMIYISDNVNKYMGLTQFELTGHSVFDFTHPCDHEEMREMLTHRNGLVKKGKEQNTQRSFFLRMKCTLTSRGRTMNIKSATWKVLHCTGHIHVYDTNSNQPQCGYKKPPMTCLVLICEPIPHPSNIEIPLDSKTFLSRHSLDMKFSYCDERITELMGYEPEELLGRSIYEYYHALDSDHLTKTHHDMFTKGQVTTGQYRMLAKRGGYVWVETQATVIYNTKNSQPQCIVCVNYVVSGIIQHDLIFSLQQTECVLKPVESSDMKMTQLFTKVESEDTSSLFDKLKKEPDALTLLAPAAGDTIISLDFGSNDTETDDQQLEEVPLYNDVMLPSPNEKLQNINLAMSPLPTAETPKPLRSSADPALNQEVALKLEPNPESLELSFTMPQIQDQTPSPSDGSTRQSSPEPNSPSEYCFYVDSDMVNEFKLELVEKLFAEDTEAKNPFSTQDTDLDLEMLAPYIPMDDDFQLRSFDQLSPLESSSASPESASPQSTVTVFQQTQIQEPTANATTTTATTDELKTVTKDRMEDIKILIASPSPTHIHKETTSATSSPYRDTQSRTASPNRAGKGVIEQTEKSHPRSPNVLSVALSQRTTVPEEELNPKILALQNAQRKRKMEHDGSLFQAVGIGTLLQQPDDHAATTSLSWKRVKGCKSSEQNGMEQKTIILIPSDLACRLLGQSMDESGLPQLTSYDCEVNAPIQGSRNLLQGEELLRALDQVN

How did the AC50 turn out when CCCOC(=O)c1ccc(O)cc1 was run?
Its AC50 is 176 µM (active).

What about the outcome of the same compound?
The outcome was “inactive”.

With Nc1cccc2c(N)cccc12 as the compound, how does the outcome read?
Its outcome is “inactive”.

How did the AC50 turn out when CC#C[C@]1(O)CC[C@H]2[C@@H]3CCC4=CC(=O)CCC4=C3[C@@H](c3ccc(N(C)C)cc3)C[C@@]21C was run?
Its AC50 is 8.4 µM (active) [middle of 4 runs].

How did the AC50 turn out when CC(=O)NC1(c2cccc(F)c2)CCN(CC[C@@]2(c3ccc(Cl)c(Cl)c3)CN(c3ccccc3)C(=O)CO2)CC1 was run?
The AC50 was 8.61 µM (active).

How did the outcome turn out when CCCCC[C@H](O)CC(=O)CCc1ccc(O)c(OC)c1 was run?
The outcome was “inactive”.

What does the source list for CCC(=C(c1ccc(O)cc1)c1ccc(OCCN(C)C)cc1)c1ccccc1?
AC50: 4.12 µM (active); outcome: inactive

CCc1ccc(CCOc2ccc(CC3SC(=O)NC3=O)cc2)nc1 (stereo not given) was tested. Which outcome did it give?
The outcome was “inactive”.

c1ccc2c(c1)ccc1ccccc12 was tested. Which AC50 did it give?
Its AC50 is 26.9 µM (active).

For OC1CCCCC1, which outcome is on record?
Its outcome is “inactive”.

How did the AC50 turn out when CC(C)(C)c1cccc(C(C)(C)C)c1O was run?
Its AC50 is 173 µM (active).

For CC(C)CCCCCCOC(=O)CCCCC(=O)OCCCCCCC(C)C, which outcome is on record?
The outcome was “inactive”.

Which outcome does the source give for CCC(C)(C)C1CCC(O)CC1 (stereo not given) here?
Its outcome is “inactive”.

How did the outcome turn out when Oc1cccc(O)c1 was run?
Its outcome is “inactive”.

For CC(C)(C)CC(C)(C)c1ccc(O)c(-n2nc3ccccc3n2)c1, which outcome is on record?
Its outcome is “inactive”.

Cc1ccc(S(=O)(=O)O)c(C)c1 was tested. Which outcome did it give?
The outcome was “inactive”.

With CC(=O)CC(C)(C)O as the compound, how does the outcome read?
The outcome was “inactive”.

For CC(C)(C)c1ccc(O)c(C(C)(C)C)c1, which outcome is on record?
The outcome was “inactive”.

For O=C(OCCOCCOC(=O)c1ccccc1)c1ccccc1, which outcome is on record?
The outcome was “inactive”.

O=C1OC2(c3ccccc31)c1cc(Br)c(O)c(Br)c1Oc1c2cc(Br)c(O)c1Br was tested. Which outcome did it give?
Its outcome is “inactive”.

With CCCCC(CC)COC(=O)CCCCC(=O)OCc1ccccc1 (stereo not given) as the compound, how does the outcome read?
Its outcome is “inactive”.

With CCCCOCCO as the compound, how does the outcome read?
The outcome was “inactive”.

With COc1cc(CCC(=O)CC(=O)CCc2ccc(O)c(OC)c2)ccc1O as the compound, how does the outcome read?
Its outcome is “inactive”.

With OC1CCC(C2CCCCC2)CC1 (stereo not given) as the compound, how does the outcome read?
The outcome was “inactive”.

What about the AC50 of the same compound?
Its AC50 is 100 µM (active).

With O=C(O)c1ccccc1C(c1ccc(O)cc1)c1ccc(O)cc1 as the compound, how does the outcome read?
The outcome was “inactive”.

What does the source list for c1ccc2cc3c(ccc4ccccc43)cc2c1?
outcome: inactive; AC50: 3.05 µM (active) and 2.3 µM (active)

How did the outcome turn out when CCCCCCCCC(=O)O was run?
The outcome was “inactive”.

For COCC(C)OCC(C)O (stereo not given), which outcome is on record?
The outcome was “inactive”.

O=C(O)Cc1cc(I)c(Oc2cc(I)c(O)c(I)c2)c(I)c1 was tested. Which outcome did it give?
Its outcome is “inactive”.

For CC[C@H](C)[C@@H](C(=O)O)n1sc2ccccc2c1=O, which outcome is on record?
The outcome was “inactive”.

With Cc1cc(CCN2CCN(c3nsc4ccccc34)CC2)cc2c1NC(=O)CC2(C)C as the compound, how does the outcome read?
Its outcome is “inactive”.

How did the outcome turn out when NCC(F)(F)C(F)(F)C(F)(F)C(F)(F)C(F)(F)C(F)(F)C(F)(F)F was run?
The outcome was “inactive”.

Which AC50 does the source give for CC(C)(C)c1cc(C(C)(C)C)c(O)c(C(C)(C)C)c1 here?
Its AC50 is 100 µM (active).

And the outcome?
Its outcome is “inactive”.

CCCOc1sc(C(=O)N2CCC(c3cc(CN)ccc3F)CC2)c(C)c1Br was tested. Which AC50 did it give?
Its AC50 is 3.7 µM (active).

With C=C(C)C(=O)OCCC(F)(F)C(F)(F)C(F)(F)C(F)(F)C(F)(F)C(F)(F)F as the compound, how does the outcome read?
The outcome was “inactive”.

How did the outcome turn out when C[C@@H]1C[C@H]2[C@@H]3CCC4=CC(=O)C=C[C@]4(C)[C@@]3(F)[C@@H](O)C[C@]2(C)[C@@]1(O)C(=O)COP(=O)(O)O was run?
Its outcome is “inactive”.
